Measured values: PubChem BioAssay AID589 (National Center for Advancing Translational Sciences (NCATS), 2007)
Screen size: about 59,000 compounds; about 6,200 (11%) were called active. Not shown: some 9% with an inconclusive outcome. Rule as the data show it: active = max dye-equivalent concentration above about 10 nM; inconclusive = mostly about 1.1 nM to 9.6 nM; inactive = weaker than that. For the sample, actives were picked, then their nearest neighbours and some compounds at random.

Assay: qHTS Assay for Spectroscopic Profiling in 4-MU Spectral Region
Conditions: compound autofluorescence, 340/450 nm, 4-MU equivalents; active compounds read high
Source text: NIH Molecular Libraries Screening Centers Network [MLSCN] NIH Chemical Genomics Center [NCGC] […] Occasionally, the artifactual effect may originate from the compounds own spectral or other biophysical properties which generally tend to track its assay concentration. Pre-screening/profiling the library with respect to the compounds spectral properties should help one exclude false positives early on. While the most informative fluorescent profiling data set is obtained by performing a full excitation and emission scan of each well by using a monochromator-based plate reader, such an approach is practical only on a very limited scale as scanning each well requires long time. An alternative approach, applied here, is to perform plate reader scans using selected excitation and emission wavelength pairs to generate a multidimensional relational database that correlates compound concentration and the respective relative fluorescence intensity at a given wavelength set. A standard curve of 4-methylumbelliferone (4-MU) present on each plate as six-point concentration series, was used to compute a normalized fluorescence response, termed dye-equivalent concentration, for each compound at each concentration.
NCGC Assay Protocol Summary: Buffer: 100 mM Tris buffer, pH 8.0 Dye standard plate: The wells in columns 1 through 4 of a Kalypsys polypropylene 1536-well compound plate were filled with standard solutions of fluorophore corresponding to the spectral region of interest. Solutions of 4-MU were placed in the following wells: A1, B1: 3 mM, A2, B2: 300 uM, A3, B3: 30 uM, A4, B4: zero (DMSO), C1, D1: 3 uM, C2, D2: 900 nM, C3, D3: 300 nM, C4, D4: zero (DMSO). Assay Steps: Six uL of buffer were dispensed to 1536-well Greiner black plates. Compounds and dye standards (23 nL) were transferred via Kalypsys PinTool. The plates were incubated for 15 min at room temperature, and then read on ViewLux (Perkin-Elmer) High-throughput CCD imager using 340 nm and 450 nm excitation and emission filter set. Keywords: NIH Roadmap, MLSCN, MLI, MLSMR, qHTS, NCGC, Fluorescent Profiling, 4MU, 4-MU

Max dye-equivalent concentration, inactive:
O=C(Nc1ccccc1)Nc1ccccc1C(=O)NCc1ccco1
O/N=C(\c1ccc2c(c1)OCCO2)C1CCCCC1
Cc1ccccc1N1CC(c2nc3ccccc3[nH]2)CC1=O (stereo not given)
CC1CCCC(NC(=O)CSc2nccn2C)C1C (stereo not given)
CCOC(=O)N1CCC(C(N)=O)CC1
Cc1nn(CC(=O)Nc2ccc3c(c2)nc(CN2CCCCC2)n3C)c(=O)c2ccccc12
O=S(=O)(O)c1nc2ccccc2n1Cc1ccc(Cl)cc1
Cc1cc(C)nc(-n2nc(C)cc2NC(=O)c2ccc(Br)o2)n1
S=c1[nH]nc(SCc2ccccc2Cl)c2[nH]cnc12
CCCCNC(=O)CSc1nnc(-c2ccco2)n1C
CCOc1ccccc1C(=O)NCCCn1ccnc1
CCOC(=O)c1c(-n2cnnn2)sc(C)c1C
CS(=O)(=O)N1CCCC(C(=O)N2CCOCC2)C1 (stereo not given)
CCn1c(=N)n(CC(=O)c2cccc(OC)c2)c2ccccc21
CCCCSc1nnc(-c2ccc(NC(=O)CC)cc2)n1C
O=C(Nc1ccccc1-c1nnn(CC(=O)N2CCN(c3ccccc3)CC2)n1)c1cccs1
Cn1c(CCN2CCCCCC2)nc2cc(NC(=O)Nc3ccccc3)ccc21
COc1ccc(Cl)cc1NC(=O)C1CC(=O)N(c2ccc(F)cc2)C1 (stereo not given)
COc1cccc(N(CC(=O)NC2CCCC2)C(=O)Cn2nnc(-c3ccc(C)cc3)n2)c1
Cc1nc(NC(CC(C)C)C(=O)O)c2nc(C)oc2n1 (stereo not given)
CC(C)c1ccc(N2CC(C(=O)Nc3nccs3)CC2=O)cc1 (stereo not given)
Cc1ccsc1CNn1cnnc1SCc1ccccc1F
CN1CCC2(CC1)CCN(S(=O)(=O)c1ccccc1)CC2
COc1ccc(OCC(=O)N2CCN(C(=O)COc3ccccc3)CC2)cc1
O=C(c1cc(C(F)(F)F)cc(C(F)(F)F)c1)N1CCC2(CCCN(c3ccccn3)C2)CC1
Cc1ccc(C(=O)NC2CCN(C(=O)N3CCOCC3)CC2)cc1
CCOc1ccc(NC(=O)N2CCN(CC)CC2)cc1
O=C(O)c1ccc(NC(=O)c2cccs2)cc1
N#CCCN(CCC#N)c1nnc(-c2ccccc2)s1
CCOC(=O)c1cc2occc2n1CC(=O)NC1CCC(C)CC1 (stereo not given)
Cc1ccc(C(=O)OCC(=O)NCc2ccc3c(c2)OCO3)s1
Cc1cc(C)c2c(c1)c(C)cc1nnc(SCC(=O)NCc3ccco3)n12
CCOc1cccc(-c2nn3c(-c4ccccn4)nnc3s2)c1
O=C(Oc1ccc(-c2nc(-c3ccccn3)no2)cc1)c1ccccc1
CCOC(=O)c1cnc(-n2nc(C)cc2C)nc1-n1nc(C)cc1C
COc1ccc(C(=O)N2CCC3(CC2)CCN(c2ccccn2)CC3)cc1
Cc1nn(Cc2ccccc2)c(Cl)c1C(=O)OC1CCOC1=O (stereo not given)
O=C(c1ccncc1)N1CCC2(CCCN(C(c3ccccc3)c3ccccc3)C2)CC1
Cc1ccc2nc(S(=O)(=O)O)[nH]c2c1
CC(=O)Nc1ccc(N2CCOCC2)c(C(=O)Nc2cccc(C)c2)c1
CCOP1(=O)C=C(C(C)(C)C)OC1c1ccc(F)cc1 (stereo not given)
C[C@H](CCC(=O)NCC(=O)O)[C@H]1CC[C@H]2[C@H]3[C@@H](C[C@@H](O)[C@]12C)[C@]1(C)CC[C@H](O)C[C@@H]1C[C@@H]3O
O=C(NC1CCCCC1)C1c2ccccc2C(=O)N1Cc1ccco1 (stereo not given)
CC(=O)N1CCC2(CCCN(Cc3ccccc3)C2)CC1
CC1Cc2ccccc2N1C(=O)CSc1nc2ccccc2o1 (stereo not given)

Max dye-equivalent concentration, active:
c1cncc(CNc2ccnc(-c3ccc4c(c3)OCO4)n2)c1 14 nM
COCCn1c(=O)[nH]c2cc(C(=O)NCc3cccnc3)ccc2c1=O 41 nM
Cc1noc(C)c1C(=O)OCC(=O)/C=C1\N(C)c2ccccc2C1(C)C 150 nM
C=CCn1c(N)c(S(=O)(=O)c2cccs2)c2nc3ccccc3nc21 3700 nM
CS(=O)(=O)N(CC(=O)NCc1ccco1)c1ccc2c(c1)OCO2 27 nM
c1ccc(-c2oc3ncnc(N4CCOCC4)c3c2-c2ccccc2)cc1 11 nM
CCOc1ccc2[nH]c(=O)c(CN(CCCO)C(C)=O)cc2c1 300 nM
Cc1cccn2c(=O)c3cc(C#N)c(=O)n(CCCN4CCOCC4)c3nc12 8300 nM
COc1ccc(-c2ccnc(SCC(=O)N3CCOCC3)n2)cc1 110 nM
CCCCc1cc(=O)oc2cc(C)cc(OCc3nn[nH]n3)c12 59 nM
